According to PubChem BioAssay:
Values without a mark were called inactive. Where a call stands in place of a potency, no number is given. For some assays here: Potency and affinity values are given separately. Active and inactive are the calls of the source. Unless noted, no rule for the calls is given here.

How the values were obtained:
[1] = antimalarial activity against Dd2 strain (AID 2302;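 active = growth inhibition above 50% at the single 2 µM test dose, taken to imply half-maximal potency below 2 µM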); conditions: P. falciparum Dd2 in RBCs, LDH growth readout, 72 h; at 2 µM; hits give high values
[2] = human hepatoma cell viability loss – ATP luminescence, cytotoxicity control for P. falciparum antimalarial project, primary screen (AID 2303;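 active = inhibition above 50%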); conditions: HepG2 viability, 24-48 h, at 10 µM, hits give high values
[3] = target: L-lactate dehydrogenase (Plasmodium falciparum (isolate CDC / Honduras)) (UniProt Q27743); experiment: PfLDH activity inhibition – cell lysate, 3D7 strain, counter-screen for P. falciparum growth inhibition project (AID 2304); conditions: P. falciparum 3D7 crude extract, LDH APAD/NBT absorbance; at 2 µM; hits give high values
Chain of L-lactate dehydrogenase (Plasmodium falciparum (isolate CDC / Honduras)) (Q27743 whole entry, looked up): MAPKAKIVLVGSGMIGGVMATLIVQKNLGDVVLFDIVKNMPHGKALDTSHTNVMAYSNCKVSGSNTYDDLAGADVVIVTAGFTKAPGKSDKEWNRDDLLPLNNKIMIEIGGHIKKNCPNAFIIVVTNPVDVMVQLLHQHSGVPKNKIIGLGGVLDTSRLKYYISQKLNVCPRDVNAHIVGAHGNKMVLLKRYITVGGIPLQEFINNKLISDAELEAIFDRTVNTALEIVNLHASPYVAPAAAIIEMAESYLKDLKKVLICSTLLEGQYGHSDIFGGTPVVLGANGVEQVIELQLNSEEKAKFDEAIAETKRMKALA

[4] = inhibition of 3D7 malaria parasite growth – strain 3D7 (AID 2306); conditions: P. falciparum 3D7 erythrocytic growth, LDH absorbance, 72 h; at 2 µM; hits give high values
[5] = target: Calcium-dependent protein kinase 1 (Plasmodium falciparum (isolate 3D7)) (UniProt P62344); experiment: PfCDPK1 kinase inhibitors, biochemical, TCAMS library (AID 1159585; cut-off not given, nearly all actives have IC50 up to about 0.98 µM;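 also: inhibitors leave more ATP so luminescence rises with inhibition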); conditions: recombinant PfCDPK1, Kinase-Glo ATP depletion luminescence
Chain of Calcium-dependent protein kinase 1 (Plasmodium falciparum (isolate 3D7)) (P62344 whole entry, looked up): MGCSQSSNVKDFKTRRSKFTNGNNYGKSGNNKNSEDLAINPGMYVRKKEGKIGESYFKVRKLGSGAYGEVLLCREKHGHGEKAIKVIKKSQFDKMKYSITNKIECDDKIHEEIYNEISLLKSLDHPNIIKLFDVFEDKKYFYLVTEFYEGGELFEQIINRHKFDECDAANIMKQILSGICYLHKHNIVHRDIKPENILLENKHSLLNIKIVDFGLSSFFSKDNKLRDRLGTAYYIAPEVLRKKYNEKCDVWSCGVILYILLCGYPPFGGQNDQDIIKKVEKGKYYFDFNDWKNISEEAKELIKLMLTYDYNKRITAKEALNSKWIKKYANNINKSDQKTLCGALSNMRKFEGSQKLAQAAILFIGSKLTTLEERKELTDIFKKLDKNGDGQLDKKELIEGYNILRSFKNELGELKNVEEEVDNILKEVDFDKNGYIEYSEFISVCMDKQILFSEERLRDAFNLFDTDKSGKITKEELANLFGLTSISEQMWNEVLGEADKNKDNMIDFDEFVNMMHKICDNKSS

[6] = target: Plasmodium falciparum protein kinase 6 (PK6, PF3D7_1337100) (UniProt Q8IDW1); experiment: PfPK6 kinase inhibitors, biochemical, TCAMS library (AID 1159586); conditions: recombinant PfPK6, Kinase-Glo ATP depletion luminescence
Chain of Plasmodium falciparum protein kinase 6 (PK6, PF3D7_1337100) (Q8IDW1 1-305): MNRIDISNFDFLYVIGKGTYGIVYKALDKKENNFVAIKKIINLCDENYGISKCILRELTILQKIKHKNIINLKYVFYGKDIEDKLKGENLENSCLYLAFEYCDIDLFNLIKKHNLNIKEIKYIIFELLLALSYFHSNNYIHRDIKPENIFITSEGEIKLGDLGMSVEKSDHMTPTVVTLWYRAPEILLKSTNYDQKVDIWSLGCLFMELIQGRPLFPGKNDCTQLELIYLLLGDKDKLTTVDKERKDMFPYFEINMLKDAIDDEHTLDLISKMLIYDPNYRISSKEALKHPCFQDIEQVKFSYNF

[7] = target: Protein kinase 7 (PK7), Plasmodium falciparum 3D7 (PF3D7_0213400) (UniProt Q7YTF7); experiment: inhibition of Plasmodium PK7 catalytic activity – biochemical, TCAMS antimalarial set, Kinase-Glo luminescence (AID 1159587); conditions: recombinant PfPK7, Kinase-Glo ATP depletion luminescence
Chain of Protein kinase 7 (PK7), Plasmodium falciparum 3D7 (PF3D7_0213400) (Q7YTF7 1-343): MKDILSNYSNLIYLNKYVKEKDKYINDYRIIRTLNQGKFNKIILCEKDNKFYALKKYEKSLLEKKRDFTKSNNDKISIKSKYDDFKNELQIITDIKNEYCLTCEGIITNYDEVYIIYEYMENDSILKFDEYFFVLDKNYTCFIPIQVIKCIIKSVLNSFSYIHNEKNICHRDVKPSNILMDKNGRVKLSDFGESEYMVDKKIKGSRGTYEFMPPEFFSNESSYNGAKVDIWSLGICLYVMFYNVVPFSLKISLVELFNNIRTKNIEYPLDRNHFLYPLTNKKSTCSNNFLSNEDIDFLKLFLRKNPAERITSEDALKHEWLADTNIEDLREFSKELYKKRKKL

[8] = target: Calcium-dependent protein kinase 4 (Plasmodium falciparum (isolate 3D7)) (UniProt Q8IBS5); experiment: PfCDPK4 kinase inhibitors, biochemical, TCAMS library (AID 1159588; cut-off not given, nearly all actives have IC50 up to about 0.91 µM); conditions: recombinant PfCDPK4, Kinase-Glo ATP depletion luminescence
Chain of Calcium-dependent protein kinase 4 (Plasmodium falciparum (isolate 3D7)) (Q8IBS5 whole entry, looked up): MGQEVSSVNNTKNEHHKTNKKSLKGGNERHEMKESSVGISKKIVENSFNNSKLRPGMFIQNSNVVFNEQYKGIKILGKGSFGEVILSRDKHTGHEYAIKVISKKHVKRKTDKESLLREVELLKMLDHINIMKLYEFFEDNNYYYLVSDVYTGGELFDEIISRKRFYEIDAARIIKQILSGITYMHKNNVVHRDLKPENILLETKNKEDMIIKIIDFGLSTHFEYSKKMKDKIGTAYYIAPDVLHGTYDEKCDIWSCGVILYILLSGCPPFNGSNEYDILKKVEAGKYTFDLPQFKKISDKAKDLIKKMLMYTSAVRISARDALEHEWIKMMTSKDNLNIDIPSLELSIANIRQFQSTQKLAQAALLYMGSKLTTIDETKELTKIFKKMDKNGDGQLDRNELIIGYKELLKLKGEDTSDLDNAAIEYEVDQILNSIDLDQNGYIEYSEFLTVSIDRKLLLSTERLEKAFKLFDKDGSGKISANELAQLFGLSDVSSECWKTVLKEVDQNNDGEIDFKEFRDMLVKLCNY

Row | SMILES | growth inhibition [1] | inhibition [2] | inhibition [3] | growth inhibition [4] | outcome [5] | outcome [6] | outcome [7] | outcome [8]
1 | COc1cccc(CNC(=O)c2cccc(-c3cccc(CN4CCC(N5CCCC5)CC4)c3)n2)c1 | 76% (active) | 22% | 1% | 100% (active) | inactive | inactive | inactive | inactive
2 | O=S(=O)(Nc1cccc(CCN2CCCCC2CCN2CCCC2)c1)c1ccc2ccccc2c1 (stereo not given) | 40% | 22% | -2% | 91% (active) | inactive | inactive | inactive | inactive
3 | O=C(NC1CCCC1)c1ccc(N2CCC(NCc3cccc(C(F)(F)F)c3)CC2)cc1 | 75% (active) | 11% | 1% | 87% (active) | inactive | inactive | inactive | inactive
4 | Cc1cccc(Cl)c1S(=O)(=O)Nc1cccc(CCN2CCC(N3CCCCC3)CC2)c1 | 18% | 34% | 2% | 91% (active) | inactive | inactive | inactive | inactive
5 | Cc1ccnc(-n2c(C)cc(C=C3SC(=Nc4ccccc4)N(Cc4ccco4)C3=O)c2C)c1 | 98% (active) | -5% | -1% | 99% (active) | inactive | inactive | inactive | inactive
6 | CCOc1ccc(N(CC)S(=O)(=O)c2cc(Br)cc3c2N(C(=O)C2CC2)CC3)cc1 | 97% (active) | -4% | -5% | 99% (active) | inactive | inactive | inactive | inactive
7 | Cc1ccccc1CNc1nccc(NCCC(=O)Nc2ccccc2)n1 | 15% | 16% | -3% | 90% (active) | inactive | inactive | inactive | inactive
8 | CC(O)C1CCCCN1C(=O)c1cccc(-c2ccc(-c3nc4ccccc4[nH]3)s2)c1 (stereo not given) | 23% | 24% | -1% | 100% (active) | inactive | inactive | inactive | inactive
9 | Cc1ccc(NC(=O)N2CCN(CCCCCNC(=O)/C=C/c3ccc(Cl)c(Cl)c3)CC2)cc1C | -5% | 7% | 0% | 94% (active) | inactive | inactive | inactive | inactive
10 | CC(C)(C)c1ccc(CNC(=O)/C=C/c2ccc(CNC3CCNCC3)cc2)cc1 | 21% | 6% | 1% | 96% (active) | inactive | inactive | inactive | inactive
11 | CN(CCCN(C)c1cc(NC(=O)c2ccc(F)cc2)ccn1)Cc1cccc(F)c1 | 60% (active) | -5% | -1% | 83% (active) | inactive | inactive | inactive | inactive
12 | OCCCCCCNc1nc(NCc2ccccc2-c2ccc(C(F)(F)F)cc2)nc(N2CCNCC2)n1 | 16% | 13% | 2% | 89% (active) | inactive | inactive | inactive | inactive
13 | CCCCCN1CCCC1CNS(=O)(=O)c1cccc(C(=O)Nc2cccc(C#N)c2)c1 (stereo not given) | 7% | 19% | -1% | 90% (active) | inactive | inactive | inactive | inactive
14 | COc1ccc2ccccc2c1C=NNc1cc(C)nc2cc(C(F)(F)F)ccc12 | 4% | 1% | 0% | 92% (active) | inactive | inactive | inactive | inactive
15 | Cc1cc(NC(=O)[C@H](CC2CCCCC2)Nc2ccc(C#N)c3ccccc23)ccc1F | 99% (active) | 21% | -6% | 102% (active) | inactive | inactive | inactive | inactive
16 | O=C(Nc1nc(-c2ccccn2)cs1)c1ccccc1COc1ccccc1 | 42% | 34% | -2% | 83% (active) | inactive | inactive | inactive | inactive
17 | c1csc(-c2nc(N3CCCCC3)ncc2-c2ccsc2)n1 | 72% (active) | -5% | -3% | 89% (active) | inactive | inactive | inactive | inactive
18 | FC(F)(F)c1ccc(-c2ccc(CNC3CCN(CCN4CCOCC4)CC3)cc2)cc1 | 74% (active) | 44% | 0% | 103% (active) | inactive | inactive | inactive | inactive
19 | OCC1CCN(Cc2ccc(-c3ccc(-c4nc5ccc(C(F)(F)F)cc5[nH]4)cc3)cc2)CC1 | 91% (active) | 17% | -2% | 100% (active) | inactive | inactive | inactive | inactive
20 | CN(c1ccc(NC(=O)Nc2cc(C(C)(C)C)on2)cc1)c1ccnc(NCCOC(=O)Nc2cc(C(C)(C)C)on2)n1 | 54% (active) | 59% (active) | 4% | 102% (active) | inactive | inactive | inactive | inactive

Row | SMILES | growth inhibition [1] | inhibition [2] | inhibition [3] | growth inhibition [4] | outcome [5] | outcome [6] | outcome [7] | outcome [8]
21 | O=c1cc(NC[C@H]2CCC[C@@H]2NC2CCCc3c2[nH]c2ccccc32)[nH]c2ccccc12 (stereo not given in full) | 25% | 6% | -6% | 101% (active) | inactive | inactive | inactive | inactive
22 | COc1ccccc1-n1c(-c2ccc3ccccc3c2)csc1=NC(=O)c1ccccc1 | 79% (active) | -6% | -1% | 93% (active) | inactive | inactive | inactive | inactive
23 | COC(=O)c1ccc2nc(-c3ccc(C(=O)NCc4ccc(Cl)c(Cl)c4)cc3)[nH]c2c1 | 3% | 1% | -2% | 95% (active) | inactive | inactive | inactive | inactive
24 | CC(C)(C)c1nn(-c2ccc(Cl)cc2)c2[nH]c(=O)c(CNCc3ccc4c(c3)OCO4)cc12 | 98% (active) | 15% | 7% | 100% (active) | inactive | inactive | inactive | inactive
25 | COc1ccc(CNC2Cc3ccccc3C2)cc1-c1ccc(S(=O)(=O)NCc2cccnc2)s1 | 18% | 49% | 3% | 91% (active) | inactive | inactive | inactive | inactive
26 | Cc1cccc2[nH]c(-c3ccc(-c4ccc(CNCc5cnn(-c6ccccc6)n5)cc4)cc3)nc12 | 99% (active) | 35% | -4% | 101% (active) | inactive | inactive | inactive | inactive
27 | CC(=O)Nc1ccc(CN2CCC(NC(=O)c3ccc(-c4cccc(OC(C)C)c4)s3)CC2)cc1 | 13% | 14% | -5% | 89% (active) | inactive | inactive | inactive | inactive
28 | COc1cc(Cl)c(C)cc1-n1cc(C(=O)c2cc(Br)ccc2O)cc(C#N)c1=O | 35% | 3% | -3% | 95% (active) | inactive | inactive | inactive | inactive
29 | Cc1ccc(-c2cc(C(=O)Nc3ccc(S(=O)(=O)N4CC(C)OC(C)C4)cc3)[nH]n2)c(O)c1 (stereo not given) | 98% (active) | 16% | -1% | 91% (active) | inactive | inactive | inactive | inactive
30 | O=C(Nc1cccc(-c2ccc(CN3CCCC3)cc2)c1)c1cccc(F)c1 | 17% | 20% | -6% | 99% (active) | inactive | inactive | inactive | inactive
31 | COc1ccc(C2CC(=O)C3=C(C2)NC(C)=C(C(=O)OC2CCCC2)C3c2cccc(O)c2)cc1OC (stereo not given) | 98% (active) | 8% | -1% | 101% (active) | inactive | inactive | inactive | inactive
32 | COc1ccc(CN(C)Cc2cc(C(C)C)c(C)cc2O)cc1F | 98% (active) | 1% | -4% | 98% (active) | inactive | inactive | inactive | inactive
33 | CN1CCN(CCCN(Cc2ccc(-c3cccc(CNCc4ccc5c(c4)OCO5)c3)cc2)C(=O)NCCc2ccccc2)CC1 | 85% (active) | 36% | 3% | 98% (active) | inactive | inactive | inactive | inactive
34 | CN(C)Cc1ccc(CN2CCN(CCOc3ccc(-c4ccc(Cl)cc4)cc3)CC2)o1 | 21% | 75% (active) | -1% | 90% (active) | inactive | inactive | inactive | inactive
35 | CN1CCCN(Cc2ccc(-c3ccc(NC(=O)c4ccc(Cl)cc4)cc3)cc2)CC1 | 67% (active) | 58% (active) | 3% | 96% (active) | inactive | inactive | inactive | inactive
36 | CN(C)CCCNCc1cn(S(=O)(=O)c2ccccc2Cl)c2ccccc12 | 71% (active) | 20% | -6% | 92% (active) | inactive | inactive | inactive | inactive
37 | CCn1c(SCc2ccc(F)cc2)nc2sc3c(c2c1=O)CCN(C)C3 | 81% (active) | 2% | 3% | 95% (active) | inactive | inactive | inactive | inactive
38 | Oc1ccccc1CN1CCC2(CCCN(Cc3ccccc3F)C2)C1 (stereo not given) | 83% (active) | 13% | -2% | 98% (active) | inactive | inactive | inactive | inactive
39 | CCN(CC)CCNC(=O)/C(=C/C=C/c1cc2cc(Cl)c(Cl)cc2[nH]1)OC | 31% | 30% | -4% | 88% (active) | inactive | inactive | inactive | inactive
40 | Cc1cc(N[C@@H](CC(C)C)C(=O)NCCCOC(C)C)nc(NCCc2ccc(F)cc2)n1 | 19% | 5% | -2% | 87% (active) | inactive | inactive | inactive | inactive
